Screening data (PubChem)
Compounds with a hit are over-represented: about 1.2% of the library has one in this group of screens.
RGS8-Gao reg = human RGS8-Galphao interaction regulation; actives 0.34% (n = 220,000); P09471; multiplexed bead flow cytometry, RGS8-Galphao binding; actives lie on both sides; response (percent of control binding), % at 10 µM; AID 1423; in the data active means response below about 60% or above about 140%; inactive means in between;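 further: Galphao activated as the GDP aluminium fluoride complex binding bead-coupled RGS8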
Target sequence (P09471 whole entry, looked up): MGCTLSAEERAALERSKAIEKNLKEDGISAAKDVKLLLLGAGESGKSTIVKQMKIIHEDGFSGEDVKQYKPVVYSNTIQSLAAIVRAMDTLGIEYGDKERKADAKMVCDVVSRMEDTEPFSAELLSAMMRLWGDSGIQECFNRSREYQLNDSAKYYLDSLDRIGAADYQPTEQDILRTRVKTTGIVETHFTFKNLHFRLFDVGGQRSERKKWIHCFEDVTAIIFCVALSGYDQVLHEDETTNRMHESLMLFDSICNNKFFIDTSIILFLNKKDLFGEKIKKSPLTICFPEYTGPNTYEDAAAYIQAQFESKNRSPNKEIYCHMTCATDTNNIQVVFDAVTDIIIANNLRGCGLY
RGS7-Gao = human RGS7-Galphao interaction regulation; P09471; Multiplexed bead flow cytometry, RGS7-Galphao binding; actives lie on both sides; binding response (% of control), % at 10 µM; actives 0.35% (n = 220,000); in the data active means binding response below about 49% or above about 150%; inconclusive means no clear call, values can overlap the other calls; inactive means in between;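 further: fluorescent Galphao held in activated GDP-AlF4 state binding bead-coupled RGS7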
RGS4-Gao reg = human RGS4-Galphao interaction regulation. P09471. Multiplexed bead flow cytometry, RGS4-Galphao binding; actives lie on both sides. binding response (% of control), % at 10 µM. actives 0.33% (n = 220,000). AID 1415; in the data active means binding response below about 49% or above about 150%; inactive means in between;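 further: fluorescent Galphao activated with aluminum fluoride binding bead-coupled RGS4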
Avidin fluor = compound fluoresces at 488/530 nm on avidin beads; AID 1775; compound fluorescence 488/530 nm, flow cytometry; active compounds read high; fluorescence (KMESF) at 10 µM; actives 0.38% (n = 220,000); in the data active means fluorescence above about 47
RGS16-Gao = RGS16-Galphao interaction regulator (human). AID 1441. actives 0.38% (n = 220,000). binding response (% of control), % at 10 µM. bead-based flow cytometry RGS16-Galphao binding, fluorescence; actives lie on both sides. O15492+P09471;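 further: Galphao activated by GDP with aluminum fluoride before binding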
Target sequence (O15492 whole entry, looked up): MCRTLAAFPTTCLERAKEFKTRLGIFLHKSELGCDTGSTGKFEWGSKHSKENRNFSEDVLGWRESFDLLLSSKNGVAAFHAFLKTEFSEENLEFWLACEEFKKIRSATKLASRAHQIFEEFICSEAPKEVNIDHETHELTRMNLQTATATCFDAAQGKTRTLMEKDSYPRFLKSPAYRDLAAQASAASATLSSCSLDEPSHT
Target sequence (P09471 whole entry, looked up): as the sequence (P09471 whole entry, looked up) above
GSH bead fluor = GSH bead compound fluorescence profile; GSH beads flow cytometry, compound fluorescence 488/530 nm; active compounds read high; actives 0.25% (n = 190,000); fluorescence (KMESF) at 10 µM; in the data active means fluorescence above about 89;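 further: glutathione beads carrying GST-tagged Bcl family fusion proteins plus one bare bead set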
RGS4-Gao HTS = RGS4-Galphao interaction regulator (human); shares compounds with RGS16-Gao; actives 99% (n = 1,600); multiplexed bead flow cytometry, RGS–Galpha-o binding; RGS4–Galpha-o binding response, % at 10 µM;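 further: fluorescently labeled Galpha-o bound to GDP with aluminium fluoride binding biotinylated RGS beads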
Biotin-avidin = counter-screen: compounds disrupting biotin binding to avidin beads | shares compounds with RGS16-Gao | streptavidin beads, fluorescein-biotin binding, flow cytometry | inhibition, % at 10 µM | 1,700 tested, under 10 active | AID 1783;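 active means inhibition above 50%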;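 further: median green fluorescence of gated singlet beads compared with DMSO control wells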
RGS8-Gao confirm = RGS8-Galphao interaction regulation, single point confirmation | binding response (% of control), % at 10 µM | bead-based flow cytometry RGS8-Galphao binding, fluorescence; actives lie on both sides | actives 3% (n = 1,700) | shares compounds with RGS16-Gao | AID 1836; in the data active means binding response below about 72% or above about 130%; inactive means in between;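 further: Galphao activated as GDP AlF4 complex before binding bead RGS8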
RGS7-Gao confirm = confirmation of regulators of human RGS7-Galphao interaction. shares compounds with RGS16-Gao. bead-based flow cytometry RGS7-Galphao binding; actives lie on both sides. response (percent of control binding), % at 10 µM. actives 7.8% (n = 1,700). AID 1837; in the data active means response below about 75% or above about 130%; inactive means in between;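 further: fluorescent Galphao activated with GDP and aluminum fluoride binding bead-coupled RGS7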
RGS16-Gao conf = RGS16-Galphao interaction regulation, single point confirmation; response (% of control binding), % at 10 µM; bead-based flow cytometry, RGS16-Galphao binding; actives lie on both sides; actives 4% (n = 1,700); shares compounds with RGS16-Gao; in the data active means response below about 74% or above about 130%; inactive means in between;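 further: Galphao activated as the GDP aluminium fluoride complex binding bead-coupled RGS16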
RGS4-Gao single = RGS4-Galphao interaction regulation, single point confirmation; shares compounds with RGS16-Gao; RGS4-Galphao binding, multiplexed bead flow cytometry; actives lie on both sides; binding response (% of control), % at 10 µM; actives 4% (n = 1,700); AID 1840; in the data active means binding response below about 74% or above about 130%; inactive means in between
RGS19-Gao single = RGS19-Galphao interaction regulation, single point confirmation; shares compounds with RGS16-Gao; bead-based flow cytometry RGS19-Galphao binding; actives lie on both sides; response (percent of control binding), % at 10 µM; actives 5% (n = 1,700); AID 1841; in the data active means response below about 50% or above about 160%; inactive means in between
Numbers stand for hits; 0 = inactive; ? = inconclusive; - = no result shown; [ ] = another dose, or the depositor's remark. Unless noted, how the calls were made is not given here.

SMILES	RGS8-Gao reg	RGS7-Gao	RGS4-Gao reg	Avidin fluor	RGS16-Gao	GSH bead fluor	Biotin-avidin	RGS8-Gao confirm	RGS7-Gao confirm	RGS16-Gao conf	RGS4-Gao single	RGS19-Gao single	others
COc1cc(CN2CCC(C(=O)N3CCN(c4ccccc4F)CC3)CC2)cc(OC)c1OC	0	0	0	0	0	0	-	-	-	-	-	-
O=C(Nc1nnc(-c2ccccc2Cl)o1)c1ccco1	-	-	-	-	-	0	0	0	0	0	0	0
C[n+]1cccc(C(=O)NCC2CCCO2)c1 (stereo unspecified)	147.2[activator]	0	0	0	308.0[activator]	0	0	0	0	0	0	0	RGS4-Gao HTS=117.2
COC(=O)c1cc(NC(=O)CN2C(=O)CSC2=O)ccc1Cl	0	0	0	0	0	0	-	-	-	-	-	-
Cc1cc(C)n(-c2nc3ccccc3c(=O)n2OCC(=O)Nc2c(C)cccc2C)n1	174[activator]	0	0	0	0	0	0	127[activator]	276[activator]	210[activator]	210[activator]	246[activator]	RGS4-Gao HTS=149
COC(=O)C1CCN(C(=O)c2cc3c(=O)n4cccc(C)c4nc3n2Cc2ccccc2)CC1	0	?	0	0	0	-	-	-	-	-	-	-
CCn1cc(C2CC(=O)NC2=O)c2ccccc21 (stereo unspecified)	0	?	0	0	0	-	-	-	-	-	-	-
O=C(c1cnsn1)N1CCN(c2ccccc2)CC1	0	247.6[activator]	0	163	0	0	0	0	0	0	0	0	RGS4-Gao HTS=118.5
CCOc1ccc(CCNC(=O)c2cc3sccc3n2C)cc1OCC	142[activator]	0	155[activator]	0	0	0	0	0	0	0	0	0
COC(=O)c1ccccc1NC(=O)CSc1nnc(-c2cccnc2)n1N	0	0	0	0	0	0	-	-	-	-	-	-
COc1cc(/C=C(\NC(=O)c2ccccc2)C(=O)N2CC3CC(C2)c2cccc(=O)n2C3)cc(OC)c1OC (stereo unspecified)	0	?	0	0	0	-	-	-	-	-	-	-
CC1CCCC(C)N1C(=O)c1cccc2c1-c1ccccc1/C2=N/O (stereo unspecified)	0	166[activator]	0	143	0	0	0	0	0	0	0	0	RGS4-Gao HTS=110
Cc1ccccc1-n1c(SCC(=O)NC(N)=O)nc2sc(-c3ccccc3)cc2c1=O	0	0	0	0	-3.3	0	0	0	0	0	0	0	RGS4-Gao HTS=81
CCn1cc(CN2CCc3c([nH]c4ccccc34)C2c2cccc(OC)c2OC)c(C)n1 (stereo unspecified)	0	0	0	0	0	0	-	-	-	-	-	-
C=CCn1c(COc2ccccc2)nnc1SCC(=O)Nc1ccc(S(N)(=O)=O)cc1	0	0	0	0	0	0	-	-	-	-	-	-
O=C(CCl)Nc1cc(S(=O)(=O)N2CCOCC2)ccc1N1CCOCC1	0	?	0	0	0	0	-	-	-	-	-	-
O=C(c1ccc(S(=O)(=O)NCc2ccco2)cc1)N1CCN(Cc2ccc3c(c2)OCO3)CC1	158[activator]	0	0	0	0	0	0	0	0	0	0	0	RGS4-Gao HTS=122
CC(C)C(=O)Nc1ccc(-c2nc3ccccc3c(=O)o2)cc1	0	0	0	0	0	0	-	-	-	-	-	-
Cc1ccc2nc(-c3cc(N)cc(N)c3)oc2c1	0	0	0	0	0	0	-	-	-	-	-	-
CCCCC(=O)OCC(=O)c1[nH]c(C)c(C(C)=O)c1C	0	0	0	0	0	0	-	-	-	-	-	-
CCCCN1C(=O)N(C)C2NC(=O)NC21 (stereo unspecified)	0	0	0	0	0	0	-	-	-	-	-	-
Cc1ccc(C(=O)NCCc2ccc(F)cc2)s1	0	?	0	0	0	0	-	-	-	-	-	-
O=C(Nc1ccccc1Br)C1CCN(C(=O)Cc2ccccc2)CC1	0	0	0	0	21	0	0	0	0	0	0	0	RGS4-Gao HTS=97
C/C(Cc1ccccc1)=N\NC(=O)CNC(=O)c1ccccc1Br	0	0	0	0	17	0	0	0	75	0	0	0	RGS4-Gao HTS=88
FC(F)(F)c1ccccc1-n1c(CN2CCCCC2)n[nH]c1=S	0	?	0	0	0	-	-	-	-	-	-	-
SMILES	RGS8-Gao reg	RGS7-Gao	RGS4-Gao reg	Avidin fluor	RGS16-Gao	GSH bead fluor	Biotin-avidin	RGS8-Gao confirm	RGS7-Gao confirm	RGS16-Gao conf	RGS4-Gao single	RGS19-Gao single	others
O=C(O)CC1(CC(=O)NCc2cc(F)cc3c2OCOC3)CCCCC1	0	?	157[activator]	0	0	-	0	0	0	0	0	0
O=C(CSc1nnc(-c2ccccc2)o1)Nc1ccccc1F	0	173[activator]	0	91	0	0	0	0	0	0	0	0	RGS4-Gao HTS=111
CC(C)(C)c1nnc2sc(SC/C(O)=C(\C#N)c3nc4ccccc4[nH]3)nn2c1=O	148.1[activator]	161.3[activator]	177.2[activator]	0	177.8[activator]	0	0	0	0	0	0	0
CCOc1ccc(NC(=O)CCC(=O)NNC(=O)Nc2ccc(Cl)cc2)cc1	0	0	0	0	0	0	-	-	-	-	-	-
CCOP(=O)(OCC)C(C)(C)NC(=O)Nc1ccc(Cl)c(Cl)c1	0	?	0	0	0	-	-	-	-	-	-	-
CN(C)S(=O)(=O)N1C(=O)c2ccccc2C1=O	0	?	0	0	0	-	-	-	-	-	-	-
Cc1nc2ccccc2c(=O)n1/N=C/c1ccncc1	-	0	0	-	-	0	0	0	0	0	0	0
CSc1ncccc1C(=O)Nc1nc2c(C)cccc2s1	0	0	0	0	0	0	-	-	-	-	-	-
CCOC(=O)N1CCC(NC(=O)CSc2cc(=O)n(C)c3ccccc23)CC1	140.4[activator]	0	0	0	0	0	0	0	0	0	0	0	RGS4-Gao HTS=110.3
COCCNC(=O)/C(C#N)=C/c1ccc(-c2ccc(S(=O)(=O)N3CCOCC3)cc2)o1	0	0	0	0	-1.2	0	0	0	0	0	0	0	RGS4-Gao HTS=79
CCn1c(=O)n(CC(=O)NC2CCCC(C)C2C)c(=O)c2ccccc21 (stereo unspecified)	0	198[activator]	0	99	0	0	-	-	-	-	-	-	RGS4-Gao HTS=119
Cc1cc(C)n(C(N)=NC(=O)c2ccc([N+](=O)[O-])cc2)n1	53.8	?	34.9	0	0	-	0	0	0	0	0	0
Cc1ccc(N=N/C(=C\O)C(=O)c2ccc(Cl)cc2)cc1	59.4	44.9	42.2	0	0	0	0	0	0	0	0	0
Cc1nn(-c2ccc(F)cc2)c2sc(C(=O)OC3CCOC3=O)cc12 (stereo unspecified)	-	-	-	-	-	0	0	0	0	0	0	0
C=CCNCCCOc1ccc(C)cc1Br	0	0	0	0	24	0	0	0	0	0	0	0	RGS4-Gao HTS=90
Cc1sc2ncnc(Sc3nnc4sc5ccccc5n34)c2c1C	0	0	208[activator]	0	292[activator]	0	0	0	0	0	0	0
Cc1cc(C)cc(N(C(=O)Cc2cccs2)C(C(=O)NC2CCCC2)c2ccc(C)o2)c1 (stereo unspecified)	-	-	-	-	-	0	0	0	0	0	0	0
